For assay [1], the system named is Human papillomavirus type 1a protein E7 (residues 44-93). Briefly: small molecules binding HPV E7 44-93 – biochemical, small-molecule microarray, residues 44-93, 635 nm fluorescence, primary screen (AID 1108).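 Further: E7 fragment applied at 1 µg/mL in TBST for 1 h at 4 C; score combines spot fluorescence with its signal to noise ratio.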 The note with it: fluorescence 635 nm, higher = more signal.
A short description of assay [2]: hepatitis C replication reporter changes, two-sided – Huh7 cells, luciferase reporter, HCV replication inhibitor project, primary screen (AID 1109).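 Further: huh7 hepatoma cells harbouring a luciferase neomycin HCV replicon reporter; luciferase luminescence as measure of HCV replicon replication; test concentration not given here.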 To be noted: Huh7 HCV replicon luciferase reporter, 48 h; higher = more signal. A general note: Reporter assays use an easily measured gene product as a stand-in for the process of interest.
Assay [3] addresses Left-right determination factor 2 (Homo sapiens) (UniProt O00292). Nature of the assay: small molecules binding LEFTY2 protein – biochemical, small-molecule microarray, 635 nm fluorescence scan, primary screen (AID 1110). The note with it: higher = more signal.
In assay [4] the target is Calmodulin-1 (Homo sapiens) (UniProt P0DP23). Nature of the assay: small molecules binding calmodulin-1 with EGTA – biochemical, small-molecule microarray, Cy5-labelled CALM1, profiling panel (AID 1111).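 Further: labelled calmodulin applied in Tris saline Tween buffer holding calcium plus EGTA and DTT.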 To be noted: Cy5-CALM1 binding fluorescence, higher = more signal.
For assay [5] the target is unchanged. Briefly: small molecules binding Ca-loaded calmodulin-1 – biochemical, small-molecule microarray, Cy5-labelled CALM1, plus calcium, artefact control for SMM control-protein annotation, profiling panel (AID 1112).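 Further: score merges spot fluorescence with signal to noise from triplicate slides.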 To be noted: Cy5-CALM1 binding fluorescence, higher = more signal.
Assay [6] in a line: probe aWnt5a binding to arrayed compounds – biochemical, biotinylated probe, 635/667 nm fluorescence, primary screen (AID 1113).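 Further: score merges 667 nm fluorescence intensity with signal-to-noise per printed feature.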 To be noted: small-molecule microarray, higher = more signal.
Assay [7] is described as follows: probe aShh binding to arrayed compounds – biochemical, biotinylated probe, 635/667 nm fluorescence, primary screen (AID 1114).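 Further: probe is biotin-labelled aShh protein from a stem cell growth factor screen; measures binding of labelled protein to compounds printed on the slide; score merges feature fluorescence at 667 nm with signal-to-noise.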 The note with it: small-molecule microarray, higher = more signal.
A short description of assay [8]: probe aNog binding to arrayed compounds – biochemical, biotinylated probe, 635/667 nm fluorescence, primary screen (AID 1115).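 Further: probe is biotinylated aNog protein used at 0.15 µg/mL for 1 h at 4 C; z-score combines 667 nm fluorescence of each spot with its signal to noise.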 To be noted: small-molecule microarray, higher = more signal.
Assay [9] addresses Torsin-1A-interacting protein 1 (Homo sapiens) (UniProt Q5JTV8). Nature of the assay: compound microarray binding of lysate hLAP1 – cell lysate, small-molecule microarray, COS7 lysate, 635/667 nm fluorescence, primary screen (AID 1116). To be noted: 635 nm fluorescence, higher = more signal.
For assay [10], the target named is Alpha-bungarotoxin (Bungarus multicinctus) (UniProt P60615). Briefly: compounds binding labelled alpha-BTX control protein – biochemical, small-molecule microarray, Alexa647 label, 635/667 nm fluorescence, artefact control for SMM control protein annotation, profiling panel (AID 1117). The note with it: alpha-BTX-A647 binding fluorescence, higher = more signal.

Structures are written as SMILES.

Alpha-bungarotoxin (Bungarus multicinctus), sequence (P60615 whole entry, looked up): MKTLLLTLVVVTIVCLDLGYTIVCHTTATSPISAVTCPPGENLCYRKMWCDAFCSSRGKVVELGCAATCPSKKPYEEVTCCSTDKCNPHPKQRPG
Left-right determination factor 2 (Homo sapiens), sequence (O00292 whole entry, looked up): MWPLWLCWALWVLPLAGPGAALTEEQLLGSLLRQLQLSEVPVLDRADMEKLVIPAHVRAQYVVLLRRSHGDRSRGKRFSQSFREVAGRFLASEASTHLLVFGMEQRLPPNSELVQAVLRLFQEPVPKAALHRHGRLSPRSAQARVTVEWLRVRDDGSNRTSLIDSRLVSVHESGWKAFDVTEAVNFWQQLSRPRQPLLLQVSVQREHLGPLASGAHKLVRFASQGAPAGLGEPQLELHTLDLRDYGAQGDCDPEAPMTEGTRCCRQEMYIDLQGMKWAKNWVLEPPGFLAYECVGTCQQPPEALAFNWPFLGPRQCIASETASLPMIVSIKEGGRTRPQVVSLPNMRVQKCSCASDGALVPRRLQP
Torsin-1A-interacting protein 1 (Homo sapiens), sequence (Q5JTV8 whole entry, looked up): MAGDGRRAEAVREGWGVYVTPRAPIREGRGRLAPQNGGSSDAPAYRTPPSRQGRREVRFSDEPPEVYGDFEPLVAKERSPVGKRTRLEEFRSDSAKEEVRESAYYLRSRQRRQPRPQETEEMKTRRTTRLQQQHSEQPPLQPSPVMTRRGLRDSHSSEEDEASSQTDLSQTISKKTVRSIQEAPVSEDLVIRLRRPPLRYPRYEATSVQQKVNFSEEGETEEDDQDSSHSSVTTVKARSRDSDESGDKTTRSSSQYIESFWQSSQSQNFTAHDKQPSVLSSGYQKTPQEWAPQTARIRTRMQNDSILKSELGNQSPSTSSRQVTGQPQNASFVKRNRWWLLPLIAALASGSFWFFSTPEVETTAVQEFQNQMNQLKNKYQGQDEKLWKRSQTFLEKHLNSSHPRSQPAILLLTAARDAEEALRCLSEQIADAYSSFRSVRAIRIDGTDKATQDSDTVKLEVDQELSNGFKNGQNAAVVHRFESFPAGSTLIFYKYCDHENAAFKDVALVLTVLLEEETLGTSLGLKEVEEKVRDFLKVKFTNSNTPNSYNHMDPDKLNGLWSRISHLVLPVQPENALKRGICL

In the case of `COC(=O)[C@H](C)NC(=O)CCC1CC(OC(=O)NCCc2ccc(F)cc2)CC2(CCCC(COC(=O)NCc3cccc(C(F)(F)F)c3)O2)O1` (stereo not given in full), the composite z-score in assay [1] is 0.518; in assay [3], 0.749; in assay [4] it was -0.0669; in assay [5], -0.23; in assay [6], -0.146; in [7], -0.59. Further, the composite z-score in assay [8] was -0.302; in assay [9] it was 0.322; in assay [10], -0.131. Besides, the z-score in assay [2] is -0.377.
Consider `CC(C)CON=C1C[C@@H](O)[C@@H](O)[C@@H]2[C@@H]3C(=O)N(C[C@@H]4CCCO4)C(=O)[C@@H]3CC[C@@H]12`, for which the composite z-score in [1] was 0.267; in assay [3], 0.0128; in assay [4], -0.333; in assay [5] it was 0.0901; in assay [6], -0.173; in [7], -0.123. Besides, the composite z-score in assay [8] is -0.103; in assay [9], -0.419; in assay [10] it was 0.678. Moreover, the z-score in assay [2] came out at 0.444.
With `CO[C@H]1COC(=O)[C@H](C)NC(=O)[C@@H](C)COC(=O)[C@H]2CCCN2C(=O)CC=C[C@H]1C`, the composite z-score is 0.13 in [1]; 0.663 in assay [3]; -0.538 in assay [4]; -1.38 in assay [5]; -0.144 in assay [6]; -0.24 in assay [7]. The composite z-score in [8] was -0.28; in assay [9], 0.109; in assay [10], -0.0339. Further, the z-score in assay [2] is -0.328.
On to `CO[C@@H]1COC(=O)[C@@H](C)COC(=O)[C@@H](C)NC(=O)CC=C[C@@H]1C`, for which the composite z-score in assay [1] was -1.03; in assay [3], 1.51; in [4], -0.99; in [5] it was -2.06; in assay [6], -0.2; in [7], -0.13. Besides, the composite z-score in assay [8] is 0.0629; in [9], 0.638; in assay [10], -0.553. In assay [2], this molecule yielded a z-score of -2.
With `O=C1C[C@@H](O)[C@@H](O)[C@@H]2[C@@H]3C(=O)N(Cc4ccc5c(c4)OCO5)C(=O)[C@@H]3CC[C@H]12`, the composite z-score was 0.508 in assay [1]; 0.632 in [3]; -0.0373 in assay [4]; -0.646 in assay [5]; -0.208 in [6]; 0.0121 in [7]. Moreover, the composite z-score in [8] is -0.0502; in assay [9], 0.346; in [10] it was -0.109. Besides, in assay [2], the z-score was -0.194.
As for `CO[C@@H]1COC(=O)CC=C[C@H](C)[C@H](OC)COC(=O)[C@H](C)NC(=O)CC=C[C@H]1C`, the composite z-score is -0.724 in assay [1]; 0.965 in assay [3]; -0.981 in assay [4]; -2.34 in assay [5]; -0.0145 in [6]; 0.479 in [7]. Also, the composite z-score is -0.368 in [8], -0.242 in assay [9] and -0.592 in [10]. This molecule also yielded a z-score in [2] of 1.39.
On to `CCOC(=O)[C@H](Cc1ccccc1)NC(=O)CCC1CC(OC(=O)NCc2ccc3c(c2)OCO3)CC2(CCCC(COC(=O)NCCc3ccccc3OC)O2)O1` (stereo not given in full), for which the composite z-score was 1.39 in [1]; 0.816 in assay [3]; 0.627 in assay [4]; 0.157 in assay [5]; -0.0944 in assay [6]; -0.0471 in [7]. The figures for the composite z-score in assay [8], in [9] and in assay [10] were -0.0125, 0.775 and 1.11, respectively. In [2], this molecule had a z-score of -1.11.
For the molecule `CC(CCN1CCCCc2nc(C)c(C)cc21)=NO[C@@H](C)c1cn([C@H](CO)Cc2ccccc2)nn1`, the composite z-score in assay [1] was 0.271; in assay [3] it was 0.813; in assay [4], 0.404; in [5], -0.0345; in assay [6], -0.152; in [7], -0.117. Moreover, the composite z-score was -0.397 in assay [8], 0.691 in [9] and 0.414 in assay [10]. In assay [2], this molecule displayed a z-score of -0.507.
Regarding `Cc1ccc(S(=O)(=O)N[C@@H]2COC(=O)[C@@H](C)COC(=O)CC=C[C@H]2C)cc1`, the composite z-score in assay [1] is -0.534; in assay [3] it was 0.449; in [4], -0.0682; in [5] it was -0.523; in [6] it was -0.0222; in assay [7], -0.157. Besides, the figures for the composite z-score in assay [8], in assay [9] and in [10] were -0.0489, 0.216 and 0.293, respectively. Moreover, in assay [2], the z-score is 0.264.
As to `COC(=O)[C@H](C)NC(=O)CCC1CC(OC(=O)NCc2ccc3c(c2)OCO3)CC2(CCCC(COC(=O)NCCc3ccccc3OC)O2)O1` (stereo not given in full), the composite z-score was 0.776 in [1]; 0.0048 in assay [3]; -0.173 in [4]; 0.351 in assay [5]; -0.219 in assay [6]; -0.206 in [7]. For the same molecule, the composite z-score in assay [8] was -0.0653; in assay [9], 0.561; in assay [10], 0.253. Also, the z-score in [2] is -0.941.
As to `COC(=O)[C@H](C)NC(=O)CCC1CC(OC(=O)NCCc2ccc(F)cc2)CC2(CCCC(COC(=O)NCCC(C)C)O2)O1` (stereo not given in full), the composite z-score is 0.466 in [1]; 0.482 in assay [3]; 0.0458 in assay [4]; -0.233 in assay [5]; -0.119 in [6]; 0.0483 in [7]. Further, the figures for the composite z-score in [8], in assay [9] and in assay [10] were -0.254, 0.189 and 1.07, respectively. In [2], the z-score was 0.839.
As for `CON=C[C@@H](NS(=O)(=O)c1ccc(C)cc1)[C@H](C)C=CCC(=O)OC`, the composite z-score in assay [1] was -0.933; in [3] it was 0.532; in [4] it was -0.654; in assay [5] it was -1.31; in assay [6], -0.128; in [7] it was 0.0756. The composite z-score was -0.425 in assay [8], 0.22 in assay [9] and -0.0634 in assay [10]. Further, the z-score in assay [2] was 0.604.
In the case of `CCOC(=O)NN=C1C[C@@H](O)[C@@H](O)[C@@H]2[C@@H]3C(=O)N(Cc4ccccc4)C(=O)[C@@H]3CC[C@H]12`, the composite z-score in [1] was -0.0228; in [3], 0.545; in assay [4], 0.903; in assay [5], -0.677; in assay [6] it was -0.0529; in assay [7], -0.0626. The figures for the composite z-score in [8], in assay [9] and in assay [10] were -0.158, -0.273 and 0.405, respectively. The molecule further came in with a z-score in assay [2] of 0.47.
With `CCCNC(=O)OC[C@H]1O[C@H](CCON=C(C)CCC(=O)OC[C@H]2O[C@H](c3ccccc3)C=C[C@@H]2Oc2ccc(OC)cc2)C=C[C@@H]1Oc1ccc(OC)cc1`, the composite z-score was -0.996 in [1]; -0.126 in assay [3]; -0.449 in assay [4]; -0.678 in [5]; -0.0685 in assay [6]; -0.138 in assay [7]. Also, the composite z-score was -0.0039 in assay [8], 0.23 in [9] and -0.183 in assay [10]. In addition, the z-score in [2] was -1.17.
Consider `CC(C)(C)N1C(=O)[C@H]2[C@H]3[C@H](O)[C@H](O)CC(=NOCc4ccccc4)[C@H]3CC[C@H]2C1=O`, for which the composite z-score in [1] is -0.397; in [3], -0.0786; in assay [4], 0.157; in assay [5], -0.272; in assay [6], -0.0125; in [7], -0.154. The values for the composite z-score in assay [8], in assay [9] and in [10] were 0.299, 0.185 and 1.28, respectively. In assay [2], the z-score is 0.561.
Regarding `COC(=O)CC=C[C@@H](C)[C@@H](C=NO[C@@H]1O[C@H](COC(C)=O)[C@@H](OC(C)=O)[C@H](OC(C)=O)[C@H]1OC(C)=O)NS(=O)(=O)c1ccc(C)cc1`, the composite z-score was -0.296 in [1]; 0.599 in assay [3]; -0.881 in [4]; -1.69 in assay [5]; -0.124 in [6]; -0.221 in [7]. For the same molecule, the results for the composite z-score in assay [8], in assay [9] and in assay [10] were -0.158, -0.441 and -1, respectively. The molecule further had a z-score in assay [2] of -0.594.
Consider `C=C(C)C(=O)OCC1CN2[C@@H](CC[C@@H](C)[C@@H]2c2ccc(Br)cc2)C(=O)O1` (stereo not given in full), for which the composite z-score in assay [1] was 0.0141; in assay [3] it was 0.501; in assay [4], -0.15; in assay [5], -0.566; in assay [6] it was -0.199; in assay [7], -0.229. Moreover, the composite z-score was 0.184 in assay [8], 0.522 in assay [9] and 0.499 in [10]. The molecule also came in with a z-score in assay [2] of 0.159.
`COC(=O)[C@@H]1CC[C@H](C)[C@@H](c2ccc(C)cc2)N1C(=O)c1ccc(C=NO[C@H](C)c2cn([C@H](CO)Cc3ccccc3)nn2)cc1`: the composite z-score is 0.671 in assay [1]; 0.776 in [3]; 3.17 in assay [4]; -0.139 in assay [5]; -0.124 in assay [6]; 0.191 in assay [7]. Also, the composite z-score in assay [8] was -0.0318; in assay [9], 0.462; in assay [10] it was 0.0997. Moreover, the z-score in assay [2] was -2.17.

For the origin of these results see PubChem BioAssay.
